Measured values as given in the supplement of paper PMC6992640.
± gives the standard deviation of the averaged measurements.

Assays:
Experiment in all cases: cell viability (% of vehicle); higher = less cytotoxic
Details in all cases: 10 µM; 72 h
HCI01 = system: HCI01 (cells of a triple-negative basal-like breast cancer xenograft)
HCI03 = system: HCI03 (cells of an ER-positive luminal breast cancer xenograft)
HCI09 = system: HCI09 (cells of a triple-negative luminal androgen receptor type breast cancer xenograft)
HCI11 = system: HCI11 (cells of an ER-positive luminal breast cancer xenograft)
HCI13 = system: HCI13 (cells of an ER-positive luminal breast cancer xenograft)
HCI16 = system: HCI16 (cells of a triple-negative basal-like breast cancer xenograft)
UCD52 = system: UCD52 (cells of a triple-negative basal-like breast cancer xenograft)
WHIM2 = system: WHIM2 (cells of a triple-negative basal-like breast cancer xenograft)
WHIM30 = system: WHIM30 (cells of a triple-negative basal-like breast cancer xenograft)
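Note: PDX cells carrying CMV promoter-driven luciferase, viability read as total photon flux per second by IVIS imaging following D-luciferin, vehicle control 0.1% DMSO.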

SMILES	cell viability (HCI01)	cell viability (HCI03)	cell viability (HCI09)	cell viability (HCI11)	cell viability (HCI13)	cell viability (HCI16)	cell viability (UCD52)	cell viability (WHIM2)	cell viability (WHIM30)
CCCCc1ncc(C=C(Cc2cccs2)C(=O)O)n1Cc1ccc(C(=O)O)cc1.CS(=O)(=O)O [Eprosartan Mesylate]	156 ± 27	129	106 ± 17	120	108 ± 12	134	124 ± 9.7	123 ± 9.3	198 ± 22
COC(=O)C1=COC(O)C2C(CO)=CCC12 (configuration not stated) [Genipin]	168 ± 20	138	95.3 ± 6	98.6	119 ± 2.7	198	110 ± 5.3	124 ± 11	155 ± 9.6
CC12CCC(O)CC1=CCC1C2CCC2(C)C(n3cnc4ccccc43)=CCC12 (configuration not stated)	119 ± 15	58.2	54.3 ± 41	76.2	103 ± 7.5	96.3	83.2 ± 4.1	118 ± 18	93.6 ± 13
CC(C)OC(=O)C(C)(C)Oc1ccc(C(=O)c2ccc(Cl)cc2)cc1 [Fenofibrate]	108 ± 18	106	93.6 ± 4.2	92.1	87.5 ± 35	135	89.1 ± 14	109 ± 1.6	137 ± 9.3
COc1c2ccoc2cc2oc(=O)ccc12 [5-Methoxypsoralen]	103 ± 24	142	93.1 ± 13	93.8	121 ± 3.1	109	85.2 ± 13	103 ± 3.7	93 ± 3.1
CN(C)CCCN1c2ccccc2Sc2ccc(Cl)cc21.Cl [Chlorpromazine HCl]	137 ± 40	98.9	68.1 ± 7.8	76.5	84.7 ± 3.1	122	51.4 ± 5.5	47.8 ± 7.8	104 ± 2.1
COCCOC(=O)C1=C(C)NC(C)=C(C(=O)OC(C)C)C1c1cccc([N+](=O)[O-])c1 (configuration not stated) [Nimodipine]	136 ± 0.51	107	128 ± 25	115	87.6 ± 5.7	121	114 ± 5.1	132 ± 7.9	157 ± 28
Cc1cccc(Nc2ccccc2C(=O)O)c1C [Mefenamic Acid]	103 ± 23	102	118 ± 43	98.1	113 ± 6.7	90.9	94.4 ± 5.6	109 ± 6	112 ± 1.5
O=c1[nH]c(=O)n(C2CCCO2)cc1F (configuration not stated)	158 ± 9.9	110	109 ± 5.2	112	89.2 ± 7.7	143	116 ± 20	130 ± 13	130 ± 0.83
Cl.Cl.OCCOCCN1CCN(C(c2ccccc2)c2ccc(Cl)cc2)CC1 (configuration not stated) [Hydroxyzine 2HCl]	169 ± 3.3	99.9	112 ± 5.6	117	85.42 ± 0.6	128	76.48 ± 0.64	97.2 ± 2.3	140 ± 23
CCOc1nc2cccc(C(=O)O)c2n1Cc1ccc(-c2ccccc2-c2nn[nH]n2)cc1 [Candesartan]	98 ± 5.4	122	93.6 ± 2.2	101	127.9 ± 1.2	109	82.15 ± 0.28	85.9 ± 7.9	112 ± 23
CNS(=O)(=O)CCc1ccc2[nH]cc(C3CCN(C)CC3)c2c1.Cl [Naratriptan]	102 ± 13	127	96.7 ± 4.1	72.5	86.22 ± 0.42	105	103 ± 1.1	91.5 ± 8	109 ± 7.3
C[N+]1(C)[C@@H]2C[C@@H](OC(=O)C(O)(c3cccs3)c3cccs3)C[C@H]1[C@@H]1O[C@@H]12.[Br-] [Tiotropium Bromide]	124 ± 17	116	106 ± 18	102	116 ± 12	103	88.9 ± 4.2	94.7 ± 18	125 ± 12
COc1ccc2c(c1)c(CC(=O)OCC(=O)O)c(C)n2C(=O)c1ccc(Cl)cc1 [Acemetacin]	108 ± 3.5	113	97.6 ± 29	97.4	111 ± 9	106	78.2 ± 5	86.9 ± 22	76.6 ± 11
O=c1[nH]c(=O)n(C2CC(O)C(CO)O2)cc1C(F)(F)F (configuration not stated) [Triflurdine (Viroptic)]	123 ± 1.4	132	137 ± 70	111	147 ± 24	97.1	116 ± 1.5	87.8 ± 36	132 ± 15
CN(C)CCCC1(c2ccc(F)cc2)OCc2cc(C#N)ccc21.O=C(O)C(=O)O (configuration not stated) [Escitalopram Oxalate]	99.8 ± 9.9	114	97.3 ± 12	86.2	93.6 ± 18	128	90.9 ± 5.2	87.5 ± 5.9	157 ± 21
CCOC(=O)C1=C(C)NC(C)=C(C(=O)OC)C1c1cccc(Cl)c1Cl (configuration not stated) [Felodipine]	116 ± 5	117	118 ± 6.6	114	112 ± 15	97.9	88.5 ± 2.3	102 ± 10	124 ± 2.7
CC(C)(C)NCC(O)c1ccc(O)c(CO)c1.O=S(=O)(O)O (configuration not stated) [Salbutamol Sulfate]	103 ± 5.9	104	97.4 ± 19	90.5	106 ± 21	104	85.4 ± 4.9	92.9 ± 19	114 ± 6.2
NC(=O)N1c2ccccc2C=Cc2ccccc21 [Carbamazepine]	107 ± 2.9	103	94.3 ± 32	106	91.8 ± 1.1	99.6	85.8 ± 4.4	75.2 ± 22	98.8 ± 4.5

SMILES	cell viability (HCI01)	cell viability (HCI03)	cell viability (HCI09)	cell viability (HCI11)	cell viability (HCI13)	cell viability (HCI16)	cell viability (UCD52)	cell viability (WHIM2)	cell viability (WHIM30)
CN(C)CCOC(C)(c1ccccc1)c1ccccn1.O=C(O)CCC(=O)O (configuration not stated) [Doxylamine Succinate]	122 ± 18	124	101 ± 14	101	90.5 ± 6.7	108	94.28 ± 0.33	97.4 ± 22	103.9 ± 0.48
Cc1cc(C=CC#N)cc(C)c1Nc1ccnc(Nc2ccc(C#N)cc2)n1 [Rilpivirine]	122 ± 9.4	111	96.5 ± 4.4	96.3	122 ± 0.84	83.9	85.5 ± 8.7	93.7 ± 11	110 ± 28
CN(C)CCN(Cc1ccccc1)c1ccccn1.Cl [Tripelennamine HCl]	89.8 ± 3.5	62.6	94.4 ± 2.5	80.6	89.3 ± 1.7	99.9	81.03 ± 0.58	111.1 ± 0.86	94.2 ± 7.7
CN1C(C(=O)Nc2ccccn2)=C(O)c2sc(Cl)cc2S1(=O)=O [Lornoxicam]	95.2 ± 8.9	111	84.7 ± 25	85.6	82.4 ± 9.6	98.4	86.2 ± 5.5	112 ± 2.6	99.1 ± 6.5
CCCS(=O)(=O)Nc1ccc(F)c(C(=O)c2c[nH]c3ncc(-c4ccc(Cl)cc4)cc23)c1F [Vemurafenib (PLX4032, RG7204)]	118 ± 12	195	114 ± 7.1	98.3	106 ± 4.2	102	108 ± 1.8	102.2 ± 0.85	185 ± 5.3
CC(=O)O.CC(O)C(CO)NC(=O)C1CSSCC(NC(=O)C(N)Cc2ccccc2)C(=O)NC(Cc2ccccc2)C(=O)NC(Cc2c[nH]c3ccccc23)C(=O)NC(CCCCN)C(=O)NC(C(C)O)C(=O)N1 (configuration not stated) [Octreotide acetate]	86.6 ± 6.2	135	87.9 ± 14	95.4	87.9 ± 3.6	90.1	84.3 ± 9.8	86.9 ± 20	102 ± 15
NC(CO)(CO)CO [Trometamol]	86.3 ± 6.3	114	94.9 ± 21	91.5	58.4 ± 13	104	86 ± 7	99.2 ± 16	113 ± 12
CCOC(=O)CCC(=O)OC1C(OC2C(C)C(OC3CC(C)(OC)C(O)C(C)O3)C(C)C(=O)OC(CC)C(C)(O)C(O)C(C)C(=O)C(C)CC2(C)O)OC(C)CC1N(C)C (configuration not stated) [Erythromycin Ethylsuccinate]	105 ± 5.4	97.5	97.4 ± 21	96.1	69.6 ± 1.3	132	87.3 ± 4.6	105 ± 20	108 ± 16
C1CNCCN1.C[C@@]12CC[C@H]3c4ccc(OS(=O)(=O)O)cc4CC[C@H]3[C@H]1CCC2=O [Estropipate]	89.8 ± 7.5	173	81.6 ± 11	95.3	159 ± 20	104	104.03 ± 0.037	91.3 ± 27	98.27 ± 0.36
CC(CCC(=O)O)C1CCC2C3C(O)CC4CC(O)CCC4(C)C3CCC12C (configuration not stated) [Chenodeoxycholic Acid]	114 ± 38	104	66 ± 10	103	41.5 ± 4.3	102	97.13 ± 0.54	115 ± 23	146 ± 3.2
COC1C(O)CC(=O)OC(C)CC=CC=CC(OC2CCC(N(C)C)C(C)O2)C(C)CC(CC=O)C1OC1OC(C)C(OC2CC(C)(O)C(O)C(C)O2)C(N(C)C)C1O (configuration not stated) [Spiramycin]	133 ± 7.7	125	110 ± 12	116	78.9 ± 20	138	94.4 ± 1.5	149 ± 30	123 ± 5.8
Cc1cn(C2CC(O)C(CO)O2)c(=O)[nH]c1=O (configuration not stated) [Telbivudine]	125 ± 3.9	128	141 ± 78	115	164 ± 67	99.4	95.5 ± 9.2	94.1 ± 16	124 ± 24
Nc1nc(=O)c2ncn(COCCO)c2[nH]1 [Acyclovir]	103 ± 7.2	107	55.9 ± 49	113	154 ± 13	87.8	91.1 ± 11	96 ± 2.8	108 ± 19
NC(=O)Cc1cccc(C(=O)c2ccccc2)c1N [Nepafenac]	117 ± 21	101	94.6 ± 3.9	95.4	84.1 ± 5.7	94.2	104 ± 1.5	159 ± 69	136 ± 14
Cc1noc(NS(=O)(=O)c2ccc(N)cc2)c1C [Sulfisoxazole]	89.3 ± 28	121	94.4 ± 8.1	86.9	107 ± 2.8	112	99.8 ± 3.5	84.1 ± 8.8	117 ± 1.3
CC(C)OC(=O)C(C(=O)OC(C)C)=C1SC=CS1 [Malotilate]	108 ± 12	84.3	90.2 ± 13	90.9	89.8 ± 3.1	75.5	89.5 ± 2.4	75.6 ± 17	97.9 ± 4
N#CC1CCCN1C(=O)CNC12CC3CC(CC(O)(C3)C1)C2 (configuration not stated) [Vildagliptin (LAF-237)]	118.9 ± 0.29	125	88.7 ± 16	126	96.1 ± 17	114	121 ± 12	112 ± 1.5	141 ± 20
COc1cc2nccc(Oc3ccc(NC(=O)C4(C(=O)Nc5ccc(F)cc5)CC4)cc3)c2cc1OC	108 ± 6.6	114	91.5 ± 2	88.9	97.7 ± 13	93.8	88.3 ± 15	90.1 ± 11	116 ± 3.4
O=S(=O)(O)NC1CCCCC1 [Cyclamic acid]	91.4 ± 14	118	94.4 ± 2	91.9	58.1 ± 1.3	121	88.7 ± 18	104 ± 13	106 ± 5.2
